The text below walks through data of PubChem BioAssay (NCATS).

Several values for one entry are separate records, joined by “and”; a condition that tells them apart may be missing. Identical values can stand only once. Inconclusive results are not listed. Activity calls are given as the source filed them. Unless noted, calls come from the whole dose curve; as a rule, active = well fitted curve in the direction sought with a large enough effect; inconclusive = small, poorly fitted or top-dose-only effect, or another doubt; inactive = no such curve, though single readings can be large; an effect the other way counts as inactive or inconclusive.

Experiment [1] addresses Arylsulfatase A (Homo sapiens) (UniProt P15289). In words: qHTS screen for enhancers of Arylsulfatase A (ASA1): LOPAC Validation Assay (AID 720538). Note: 0% is about no effect. In outline:
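MLD patient fibroblasts (SV40, ASA-I179S), 1536-well; adhere 6 hrs; cpd 48h, 37 degree C, 5% CO2; pNCS 0.5mM final in lysis buffer, 14h RT; stop 1N NaOH final; fluor. Ex525/Em598.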

Experiment [2] in a line: qHTS for compounds that reverse cellular toxicity of Amyloid beta (A-beta) peptide in yeast: LOPAC Validation Assay (AID 720559).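 Note: plate controls were DMSO for no effect and equimolar ferric chloride plus clioquinol rescue for full effect.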 The gist of the method: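 Medium dispensed, compounds pinned, A-beta yeast suspension added; plates held at 30 C for 48 hr; absorbance measured at 600 nm to gauge growth; values scaled between DMSO and FeCl3/clioquinol (equimolar) controls.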

The nature of experiment [3]: qHTS for Activators of Parkin Expression: LOPAC Validation Assay (NLuc Reporter) (AID 720572). In outline:
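Cells harboring the Parkin-promoter coincidence reporter were treated for 24 h at seven concentrations. NLuc output was measured sequentially after the FLuc channel and scaled between DMSO and positive control values.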

Experiment [4] is described as follows: qHTS for Activators of Parkin Expression: LOPAC Validation Assay (FLuc Reporter) (AID 720573). The gist of the method: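 Cells seeded, 24 h; compounds pinned, 7-pt dose response; 24 h at 37 C/5% CO2; volume reduced; FLuc reagent 10 min RT; luminescence read. Normalization: DMSO = 0, positive control = 100%.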
The nature of experiment [5]: qHTS assay for small molecule agonists of the antioxidant response element (ARE) signaling pathway measured by Nrf2-dependant transcriptional activity (AID 720636; active = well fitted curve in the direction sought with a large enough effect in the repeat runs; an effect the other way counts as inactive or inconclusive;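 note: HepG2 cells with an ARE-driven luciferase reporter; % of control where 0% means no effect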). The gist of the method:
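Nrf2-dependent transcription is measured in ARE-luc HepG2 cells: compound is applied for 16 hr at 37 C after a 6 hr attachment period, and luciferase activity is quantified by luminescence using ONE-Glo.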

Experiment [6] is described as follows: qHTS assay for small molecule agonists of the antioxidant response element (ARE) signaling pathway measured by Nrf2-dependant transcriptional activity - cell viability counter screen (AID 720653; active = well fitted curve in the direction sought with a large enough effect in the repeat runs; an effect the other way counts as inactive or inconclusive; note: % is set by controls: 0 for no effect and ±100 for the full control effect). As to conditions: ARE-bla HepG2 viability, CellTiter-Glo ATP luminescence, 16 h; max response: stronger effect = lower value. The gist of the method:
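ARE-bla HepG2 cells (2,000/well) rested 5 hrs at 37C/5% CO2, then exposed to compounds in DMSO for 16 hrs. Viability was read in the same wells as intracellular ATP by luminescence, 30 min at room temperature after reagent addition.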

In experiment [7] the target is T1, Hexokinase-4 (Homo sapiens) + Glucokinase regulatory protein (Homo sapiens) (UniProt P35557+Q14397). As to the kind of experiment: qHTS assay for inhibitors of recombinant human GCK-GKRP interaction: Diaphorase-coupled assay (AID 743205). In outline: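 25 mM Hepes pH 7.6, 5 mM glucose, 0.4 mM ATP, 4 U/ml G6PDH; 10 nM each GST-GCK/FLAG-GKRP. Kinetic fluorescence read, 1/min × 30 min. Normalized: DMSO ± enzyme = max/min.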

Experiment [8] has as its target T1, Hexokinase-4 (Homo sapiens) + Glucokinase regulatory protein (Homo sapiens). In words: qHTS assay for inhibitors of recombinant human GCK-GKRP interaction: ADP-Glo assay (AID 743206).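 Note: plate controls were DMSO plus enzyme for no effect and no enzyme for full effect.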 In outline:
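Pin-transferred compounds meet a 15 nM GST-GCK/15 nM FLAG-GKRP/2 uM S6P mix (dispense concentrations). ATP is then added to 0.4 mM final with 5 mM glucose, and the reaction runs 60 min at room temperature. ADP is quantified luminescently.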

Experiment [9] shares this target. In words: qHTS assay for inhibitors of recombinant human GCK-GKRP interaction: HTRF assay (AID 743207).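 Note: 0% = DMSO with GCK present and -100% = DMSO wells lacking GCK.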 In outline: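 5 nM GST-GCK + 5 nM FLAG-GKRP + 2 uM S6P, pH 7.1 buffer (25 mM Hepes, 2 mM MgCl2, 25 mM KCl, 1 mM DTT, Tween/BSA); pin-transferred cpd; anti-FLAG XL665/anti-GST K; 60 min RT; HTRF.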
Experiment [10] is described as follows: qHTS Assay for Identifying Gametocytocidal Compounds (AID 743244).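 Note: % is set by controls: 0 for no effect and ±100 for the full control effect; actives lower the fluorescent signal which means gametocytes are killed.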 As to conditions: P. falciparum 3D7 stage III-V gametocytes, alamarBlue, 72 h; max response: stronger effect = lower value. In outline:
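In this qHTS viability screen, late-stage 3D7 gametocytes are incubated with compound for 72 h, then with alamarBlue for 24 h; reduced resorufin fluorescence marks killing.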

Experiment [11] in a line: qHTS assay for cell viability of HEK293 cells (AID 743288). Note: % is set by controls: 0 for no effect and ±100 for the full control effect; nearly all actives have a fitted effect of over 50% in size. The conditions noted are these: ATP luminescence (CellTiter-Glo), 18 h; max response: stronger effect = lower value. In outline: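 Viable-cell counts were inferred from luciferase-based ATP content in HEK293 cells seeded at 2,000/well, pre-incubated ≥5 h, then dosed with DMSO-solubilised compounds for 18 h at 37 C.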
Experiment [12] can be described thus: qHTS assay for cell viability of the p53RE-bla HCT-116 cell line (AID 743292). Note: % is set by controls: 0 for no effect and ±100 for the full control effect; nearly all actives have a fitted effect of over 55% in size. In outline: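 ATP-based luminescence, 16 h compound exposure at 37 C, p53RE-bla HCT-116 cells at 4,000/well.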
Experiment [13] can be described thus: qHTS profiling of the MIPE4 collection as inhibitors of Plasmodium falciparum (3D7) proliferation (AID 743344; call rule not given here;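 note: scaled between DMSO vehicle wells and 0.29 µM artemisinin as full inhibition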). As to conditions: P. falciparum 3D7 in erythrocytes, SYBR Green DNA fluorescence, 72 h; at 28.5 µM (top of the series) unless noted. In outline: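 Parasite DNA was quantified by SYBR Green I fluorescence (ex 485, em 535 nm) after overnight lysis in saponin/Triton buffer at room temperature. Cultures at 0.3% parasitemia and 2.5% hematocrit were first exposed to compound for 72 h at 37 C; signals were normalised to artemisinin (0.29 uM) and vehicle wells.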

For experiment [14], the target named is Nuclear receptor ROR-gamma (Homo sapiens) (UniProt P51449). In words: qHTS assay for small molecule antagonists of the retinoid-related orphan receptor gamma (ROR-gamma) signaling pathway (AID 651802).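 Note: luciferase reporter luminescence driven by ROR response element; % is set by controls: 0 for no effect and ±100 for the full control effect; nearly all actives have a fitted effect of over 60% in size.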 The gist of the method: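 Luminescence (One-Glo, 30 min RT) measured 16 h after compound addition and doxycycline induction at 37C. Reporter: RORE-luciferase under TET-inducible ROR-gamma in CHO cells.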

A short description of experiment [15]: qHTS assay for small molecule antagonists of the retinoid-related orphan receptor gamma (ROR-gamma) signaling pathway - cell viability counter screen (AID 720652; active = well fitted curve in the direction sought with a large enough effect in the repeat runs; an effect the other way counts as inactive or inconclusive;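 note: compound exposure lasted 16 hr before ATP read; % is set by controls: 0 for no effect and ±100 for the full control effect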). In outline: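 Cytotoxicity counter screen: intracellular ATP (CellTiter-Glo luminescence) measured in the doxycycline-induced CHO RORE-luciferase reporter line after 16 hr compound exposure at 37 C, 5% CO2.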

Nuclear receptor ROR-gamma (Homo sapiens), sequence (P51449 whole entry, looked up): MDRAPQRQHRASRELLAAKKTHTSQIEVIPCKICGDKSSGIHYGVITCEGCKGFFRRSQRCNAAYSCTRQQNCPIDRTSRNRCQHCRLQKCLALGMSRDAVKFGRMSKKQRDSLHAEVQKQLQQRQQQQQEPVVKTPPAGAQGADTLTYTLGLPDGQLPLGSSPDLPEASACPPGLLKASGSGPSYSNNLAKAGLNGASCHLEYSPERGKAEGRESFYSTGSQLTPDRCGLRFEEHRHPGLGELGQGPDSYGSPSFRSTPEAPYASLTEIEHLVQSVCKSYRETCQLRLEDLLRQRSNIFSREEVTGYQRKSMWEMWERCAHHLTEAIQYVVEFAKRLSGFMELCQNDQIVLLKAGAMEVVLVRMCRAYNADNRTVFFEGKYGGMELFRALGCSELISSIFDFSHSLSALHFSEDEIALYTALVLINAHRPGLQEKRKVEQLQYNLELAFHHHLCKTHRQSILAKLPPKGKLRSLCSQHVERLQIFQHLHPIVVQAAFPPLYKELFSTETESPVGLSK
Arylsulfatase A (Homo sapiens), sequence (P15289 whole entry, looked up): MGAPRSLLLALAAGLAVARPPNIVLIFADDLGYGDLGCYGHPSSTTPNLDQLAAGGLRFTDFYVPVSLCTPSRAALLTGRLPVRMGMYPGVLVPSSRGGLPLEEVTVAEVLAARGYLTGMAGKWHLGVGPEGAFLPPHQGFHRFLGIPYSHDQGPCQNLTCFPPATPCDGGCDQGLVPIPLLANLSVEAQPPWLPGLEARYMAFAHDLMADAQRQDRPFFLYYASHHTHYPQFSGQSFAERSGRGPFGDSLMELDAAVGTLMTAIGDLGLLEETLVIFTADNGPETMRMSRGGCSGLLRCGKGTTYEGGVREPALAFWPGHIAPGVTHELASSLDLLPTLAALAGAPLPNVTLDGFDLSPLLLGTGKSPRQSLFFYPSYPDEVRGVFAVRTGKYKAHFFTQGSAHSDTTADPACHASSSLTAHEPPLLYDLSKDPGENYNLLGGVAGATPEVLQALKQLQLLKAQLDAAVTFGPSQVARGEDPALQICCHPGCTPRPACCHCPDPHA
T1 sequence (P35557 whole entry, looked up): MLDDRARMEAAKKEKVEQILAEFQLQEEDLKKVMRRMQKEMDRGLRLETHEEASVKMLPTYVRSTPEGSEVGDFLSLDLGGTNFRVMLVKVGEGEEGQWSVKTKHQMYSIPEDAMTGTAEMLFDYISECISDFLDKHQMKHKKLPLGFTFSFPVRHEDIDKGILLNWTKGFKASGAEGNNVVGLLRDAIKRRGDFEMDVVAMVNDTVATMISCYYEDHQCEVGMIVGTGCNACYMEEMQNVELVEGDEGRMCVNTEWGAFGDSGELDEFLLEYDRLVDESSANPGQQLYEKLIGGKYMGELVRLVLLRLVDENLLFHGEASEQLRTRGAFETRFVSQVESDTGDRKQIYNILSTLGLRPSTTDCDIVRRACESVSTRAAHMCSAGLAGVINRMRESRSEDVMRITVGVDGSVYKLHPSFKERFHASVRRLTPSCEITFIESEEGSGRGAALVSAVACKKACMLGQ
T1 sequence (Q14397 whole entry, looked up): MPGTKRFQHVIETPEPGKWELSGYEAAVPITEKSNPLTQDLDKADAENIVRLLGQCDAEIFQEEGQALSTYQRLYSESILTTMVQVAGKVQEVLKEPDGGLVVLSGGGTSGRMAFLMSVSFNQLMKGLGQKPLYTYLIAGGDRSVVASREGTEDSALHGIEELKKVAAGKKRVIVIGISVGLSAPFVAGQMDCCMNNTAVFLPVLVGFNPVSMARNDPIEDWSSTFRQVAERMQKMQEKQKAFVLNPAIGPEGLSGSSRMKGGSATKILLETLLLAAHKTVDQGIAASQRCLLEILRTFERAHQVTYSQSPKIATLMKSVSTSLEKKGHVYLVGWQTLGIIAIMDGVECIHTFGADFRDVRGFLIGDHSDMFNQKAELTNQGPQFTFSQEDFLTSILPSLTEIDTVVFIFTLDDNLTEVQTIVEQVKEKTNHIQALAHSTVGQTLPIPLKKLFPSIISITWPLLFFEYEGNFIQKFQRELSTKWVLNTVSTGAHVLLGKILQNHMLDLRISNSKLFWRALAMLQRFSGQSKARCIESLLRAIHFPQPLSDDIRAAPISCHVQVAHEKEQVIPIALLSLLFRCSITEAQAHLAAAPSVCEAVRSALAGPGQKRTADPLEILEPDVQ

As to `CCOC(=O)C(C)(C)Oc1ccc(Cl)cc1`, the Potency result in experiment [1], in experiment [4], in experiment [7], in experiment [8], in experiment [9] and in [12] was “inactive” in each case. For the same compound, the result in [2], in experiment [3] and in [5] was inactive. Also, the max response was -4.42% (inactive) in [6]; 9.62% (inactive) and 0.495% (inactive) in experiment [10]; -5.02% (inactive) in experiment [11].

As for `O=C(c1ccc(OCCN2CCCCC2)cc1)c1c(-c2ccc(O)cc2)sc2cc(O)ccc12`, the Potency result in [1], in [4], in [7], in [8] and in experiment [9] was “inactive” in each case. Besides, the compound was called inactive in experiment [2], in experiment [3] and in experiment [5]. The parasite growth, % of DMSO control in [13] amounted to 7.18%.

Turning to `O=C(CCCN1CCC(O)(c2ccc(Cl)cc2)CC1)c1ccc(F)cc1`, the Potency result in experiment [1], in experiment [4] and in experiment [12] was “inactive” in each case. Further, the call in [2], in experiment [3] and in [5] was inactive. The max response in experiment [6] is -9.04% (inactive); in [11], -20.6% (inactive).

Turning to `Cn1cnc2c1c(=O)[nH]c(=O)n2C`, the Potency result in [1], in experiment [4], in [7], in [8], in [9] and in [12] was “inactive” in each case. Further, the compound was called inactive in experiment [2], in [3] and in experiment [5]. In addition, the max response in [6] is 4.98% (inactive); in experiment [10] it was -9.46% (inactive) and -3.09% (inactive); in experiment [11], -4% (inactive).

For `CCC1(c2ccccc2)C(=O)NCNC1=O`, the Potency result in experiment [14], in [1], in experiment [4], in experiment [15], in experiment [7] and in experiment [8] was “inactive” each time. Moreover, the Potency entry in experiment [9] and in experiment [12] was “inactive” throughout. For the same compound, the compound was classed as inactive in experiment [2], in experiment [3] and in experiment [5]. Also, the max response in experiment [6] was 3.8% (inactive) and 3.23% (inactive); in experiment [10] it was 16.7% (inactive) and 25% (inactive); in [11] it was -2.05% (inactive) and -6.21% (inactive). This compound returned a parasite growth, % of DMSO control in experiment [13] of 109%.

As to `COc1cc2c(c(OC)c1OC)-c1ccc(OC)c(=O)cc1[C@@H](NC(C)=O)CC2`, the Potency result in [1], in experiment [4], in experiment [15], in experiment [7], in experiment [8] and in experiment [9] was “inactive” each time. Besides, in experiment [12], the Potency entry is “inactive”. In addition, the outcome in experiment [2], in experiment [3] and in experiment [5] was inactive. Further, the max response in experiment [6] was -19.8% (inactive) and 13.5% (inactive) and -10.8% (inactive); in [10], -10.9% (inactive) and -1.99% (inactive); in [11], -13.3% (inactive) and -14.4% (inactive) and -4% (inactive).

As for `Cc1cn([C@H]2C=C[C@@H](CO)O2)c(=O)[nH]c1=O`, the Potency entry in experiment [14], in experiment [1], in [4], in experiment [15], in experiment [7] and in experiment [8] was “inactive” in each case. Further, the Potency entry in [9] and in experiment [12] was “inactive” in each case. The call in experiment [2], in experiment [3] and in experiment [5] was inactive. The max response in [6] was 6.12% (inactive) and 3.59% (inactive) and -11.2% (inactive); in [10], 12.3% (inactive) and 14% (inactive); in [11] it was -5.34% (inactive) and -4.2% (inactive) and -3.76% (inactive). In [13], this compound showed a parasite growth, % of DMSO control of 325% [at 57.5 µM].
